In the library only some 12% were active in any assay of this set; here they are far more common.
JMJD2A Tudor inh: inhibitors of human JMJD2A Tudor domain; O75164; AlphaScreen JMJD2A-Tudor / H3K4me3 peptide binding; Potency, µM (top dose mostly 114 µM), actives largely listed as inhibitors; hit rate 4.4% among 390,000; AID 504339; note: nearly all actives have a fitted effect of over 50% in size
HP1b chromo inh: blocks HP1-beta chromodomain binding to methylated histone tails. AID 540317. AlphaScreen HP1-beta / biotin-H3K9me3 peptide binding. hit rate 0.56% among 390,000. Potency, µM (highest dose often 114 µM), hits mostly inhibitors. P83916; note: nearly all actives have a fitted effect of over 70% in size
Target sequence (P83916 whole entry, looked up): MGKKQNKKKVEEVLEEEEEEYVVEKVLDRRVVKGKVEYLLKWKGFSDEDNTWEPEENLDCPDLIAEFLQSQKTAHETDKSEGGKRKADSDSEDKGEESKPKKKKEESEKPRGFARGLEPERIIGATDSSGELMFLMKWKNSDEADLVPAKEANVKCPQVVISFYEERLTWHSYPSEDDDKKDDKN
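Compound inhibition of the preformed complex between 50 nM HP1-beta and 50 nM biotinylated H3K9me3 peptide was read by AlphaScreen. Buffer was PBS pH 7.4 with 0.01% Tween-20. Incubations ran 30 min at room temperature, with 10 ug/mL donor/acceptor beads.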
BAZ2B inh: inhibitors of human BAZ2B bromodomain; hit rate 4.4% among 360,000; Q9UIF8; AID 504333; AlphaScreen BAZ2B-H3K14Ac peptide displacement; Potency, µM (doses to about 114 µM), usual class: inhibitors; note: nearly all actives have a fitted effect of over 60% in size
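Multi-concentration screen (max 110 uM) measuring displacement of acetylated histone H3 peptide from BAZ2B by AlphaScreen, using 50 nM protein, 50 nM peptide and 10 ug/mL streptavidin donor plus Ni-chelate acceptor beads.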
L3MBTL1 inh: blocks human L3MBTL1; Q9Y468; AlphaScreen L3MBTL1–H3K9me1 peptide binding; Potency, µM (highest dose often 57.1 µM), usual class: inhibitors; hit rate 0.66% among 230,000; AID 485360; note: nearly all actives have a fitted effect of over 60% in size
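AlphaScreen assay: L3MBTL1 (50 nM final) was preincubated 30 min at room temperature with biotinylated H3(1-15)K9me1 peptide (75 nM final), then 30 min with library compounds; streptavidin donor and nickel chelate acceptor beads (10 ug/mL final) added, 30 min dark.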
G9a inh: blocks human histone lysine methyltransferase G9a; G9a H3K9 monomethylation, AlphaScreen, 2 h; Potency, µM (top dose mostly 102 µM), hits mostly inhibitors; hit rate 8.8% among 350,000; note: nearly all actives have a fitted effect of over 75% in size
Target sequence (Q96KQ7 913-1193 limits assumed): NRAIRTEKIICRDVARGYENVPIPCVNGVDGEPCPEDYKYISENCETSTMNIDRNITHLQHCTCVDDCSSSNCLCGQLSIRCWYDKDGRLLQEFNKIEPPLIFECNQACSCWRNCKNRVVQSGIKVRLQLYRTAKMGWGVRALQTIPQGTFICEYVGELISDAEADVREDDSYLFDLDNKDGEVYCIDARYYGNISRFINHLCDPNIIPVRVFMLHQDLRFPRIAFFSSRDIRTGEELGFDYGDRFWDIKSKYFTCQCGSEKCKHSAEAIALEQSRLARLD
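AlphaScreen detection with an anti-monomethyl H3K9 antibody quantified product after a 2 h room-temperature reaction containing 500 nM biotinylated H3K9 peptide, 20 µM SAM and 20 nM enzyme, which had been preincubated 15 min with compound.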
Sfp inh: inhibitors of Bacillus subtilis Sfp phosphopantetheinyl transferase | hit rate 3.5% among 310,000 | AID 1490 | Potency, µM, usual class: inhibitors | Q9F4F7 | Biochemical Sfp PPTase activity, qHTS;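 note: the enzyme is Sfp with the accession as filed and its product quenches rhodamine fluorescence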
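Buffer: 50 mM Hepes-Na pH 7.6, 10 mM MgCl2, 0.01% Nonidet P-40, 0.01% BSA. Enzyme 15 nM, pre-exposed to compound 15 min; substrates then added and fluorescence change tracked over 30 min.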
Hits are given with their value; - = inactive; ? = inconclusive; . = no result shown; [ ] = remark or other dose. Calls come from the whole dose curve; as a rule, active = well fitted curve in the direction sought with a large enough effect; inconclusive = small, poorly fitted or top-dose-only effect, or another doubt; inactive = no such curve, though single readings can be large; an effect the other way counts as inactive or inconclusive.

SMILES	JMJD2A Tudor inh	HP1b chromo inh	BAZ2B inh	L3MBTL1 inh	G9a inh	Sfp inh
COc1ccc(Nc2nc(C(=O)NCc3ccco3)cs2)cc1	?	-	79µM	.	?	-
CCN(CC)C(=O)CSc1nc(C)cc(-c2cccs2)c1C#N	56µM	-	-	?	10µM	40µM
CC1CCCCN1CCCNC(=O)Cn1ncc2c3ccccc3n(Cc3ccccc3F)c2c1=O (centres undefined)	-	-	-	.	-	.
CCOC(=O)c1cnn(-c2ccc(C(=O)Nc3ccc(OC(F)(F)F)cc3)cc2)c1N	-	-	-	.	-	.
CCCCOc1ccc(C(=O)Nc2ccc3c(c2)CCCN3C(=O)c2cccs2)cc1	-	-	-	.	-	.
Fc1ccccc1CSc1nc2ccccc2[nH]1	-[11.4 µM]	-	-	.	50µM	-
Clc1cccc(Cl)c1CN1CCN(c2ncccn2)CC1	-	-	-	-	.	-
N#Cc1c(Cl)nc(N/N=C/c2ccccc2)c(Cl)c1Cl	-	-	-	-	-	?
O=C(COc1ccc(Cl)cc1)NCC(c1cccs1)S(=O)(=O)c1ccc(F)cc1 (centres undefined)	-	-	-	.	-	.
S=c1[nH]nc(-c2ccc(Cl)cc2Cl)n1-c1ccc2c(c1)OCCO2	79µM	?	-	-	2.5µM	45µM
CN1CCN(c2ncc3nc(-c4cccc(C#N)c4)c(=O)n(Cc4ccc(F)cc4)c3n2)CC1	.	.	.	.	-[0.501 µM]	-
OCC1(Cc2ccccc2)CCN(Cc2ccc(-c3ccco3)cc2)CC1	-	-	-	?	?	?
O=C(Nc1ccc(Cl)cc1)c1ccc2ncsc2c1	-	-	-	.	45µM	?
CCCC(=O)Nc1ccc(NC(=O)c2ccccc2OC)cn1	-	-	-	-	-	-
CCOC(=O)C1=C(COC(=O)CCOc2ccccc2)NC(=O)NC1C (centres undefined)	100µM	-	-	-	-[12.7 µM]	.
O=C(CN1CC(=O)Oc2ccccc21)OCC(=O)c1ccccc1	20µM	-	13µM	.	?	?
CN1CCN(C2=Cc3cc(Cl)ccc3Sc3cc(F)ccc32)CC1	56.2µM	-	22.4µM	-	12.6µM	-
Cc1ccnc(SCC(=O)Nc2sccc2C#N)n1	-	-	50µM	.	-	-
COc1cc(NC(=O)c2sc3nc4n(c(=O)c3c2C)CCCCC4)cc(OC)c1OC	-	-	-	.	-	.
COc1cc(CN2CCSCC2)c([N+](=O)[O-])cc1OC	2.24µM	?	?	-	.	?
CCC(Sc1nc2cc3c(cc2c(=O)n1CCCC(=O)NCc1ccc2c(c1)OCO2)OCO3)C(=O)NCCCOC (centres undefined)	-	-	-	.	-	.
COc1ccc(N2CC(NC(=O)C3CCCC3)CC2=O)cc1OC (centres undefined)	-	-	-	.	?	.
COC1=C(Nc2ccc(OC)cc2)C(=O)C(OC)=C(Nc2ccc(OC)cc2)C1=O	-	-	.	.	.	.
COc1cc2c(cc1Cl)/C(=C\CCN(C)C)c1ccccc1S2	?	?	?	-	?	-
O=C(O)C1CCN(C(=O)COc2ccc3c4c(c(=O)oc3c2)CCC4)CC1	-	-	?	-	50µM	-
SMILES	JMJD2A Tudor inh	HP1b chromo inh	BAZ2B inh	L3MBTL1 inh	G9a inh	Sfp inh
CCCCN(Cc1ccccc1)S(=O)(=O)c1cc(Br)cc2c1N(C(=O)C1CC1)CC2	-	-	-	.	-	.
CCSC(=O)N=Nc1ccc(O)cc1	56.2µM	?	.	.	.	.
COc1ccc(C)cc1NC(=O)C(OC(=O)CNC(=O)c1ccccc1)c1ccccc1 (centres undefined)	-	.	.	.	.	.
O=C1/C(=C\c2ccc(O)cc2)SC(=S)N1c1cccnc1	?	-	?	-	32µM	-
CCOC(=O)C1CCN(C(=O)CCS(=O)(=O)Cc2ccccc2)CC1	-	-	-	.	50.1µM	-
CC1=C(C(=O)Nc2ccccc2C)C(c2cccs2)n2nc(SCc3ccccc3)nc2N1 (centres undefined)	-	-	-	.	-	.

High-throughput results deposited in PubChem by National Center for Advancing Translational Sciences (NCATS).
